Screens deposited in PubChem by several laboratories.
Sampled rows, rich in hits. Any-hit rate of the full collection: about 1.8%.
EP2 antag = blocks the human prostaglandin E2 receptor EP2; P43116; C6 glioma cells expressing human EP2, cAMP TR-FRET; cells stimulated with saturating PGE2; inhibition, % at 25 µM; 260,000 tested, 0.52% active; AID 1422;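 active = percent inhibition above 40 after rounding to a whole number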;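 note: rat C6 glioma host cells with rolipram phosphodiesterase inhibitor present; the protocol text gives 20 µM as final concentration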
eIF4E-4G inh = inhibitors of eIF4E and eIF4G interaction in translation initiation; inhibition, % at 21.7 µM; AID 782; P63073+Q04637; 220,000 tested, 0.37% active; TR-FRET eIF4E-eIF4GI(517-606) binding, 2 h;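 active = inhibition above about 30%, limit read from the data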;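 note: 0% = full FRET control wells and 100% = background wells lacking eIF4GI fragment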
Target sequence (P63073 whole entry, looked up, the tested form may be a part): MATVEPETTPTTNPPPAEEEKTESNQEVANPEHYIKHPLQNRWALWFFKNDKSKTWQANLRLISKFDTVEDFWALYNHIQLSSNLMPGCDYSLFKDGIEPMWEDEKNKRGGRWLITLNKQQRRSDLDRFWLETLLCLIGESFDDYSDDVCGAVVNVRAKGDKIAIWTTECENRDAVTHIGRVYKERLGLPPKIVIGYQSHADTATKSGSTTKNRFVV
Target sequence (Q04637 whole entry, looked up, the tested form may be a part): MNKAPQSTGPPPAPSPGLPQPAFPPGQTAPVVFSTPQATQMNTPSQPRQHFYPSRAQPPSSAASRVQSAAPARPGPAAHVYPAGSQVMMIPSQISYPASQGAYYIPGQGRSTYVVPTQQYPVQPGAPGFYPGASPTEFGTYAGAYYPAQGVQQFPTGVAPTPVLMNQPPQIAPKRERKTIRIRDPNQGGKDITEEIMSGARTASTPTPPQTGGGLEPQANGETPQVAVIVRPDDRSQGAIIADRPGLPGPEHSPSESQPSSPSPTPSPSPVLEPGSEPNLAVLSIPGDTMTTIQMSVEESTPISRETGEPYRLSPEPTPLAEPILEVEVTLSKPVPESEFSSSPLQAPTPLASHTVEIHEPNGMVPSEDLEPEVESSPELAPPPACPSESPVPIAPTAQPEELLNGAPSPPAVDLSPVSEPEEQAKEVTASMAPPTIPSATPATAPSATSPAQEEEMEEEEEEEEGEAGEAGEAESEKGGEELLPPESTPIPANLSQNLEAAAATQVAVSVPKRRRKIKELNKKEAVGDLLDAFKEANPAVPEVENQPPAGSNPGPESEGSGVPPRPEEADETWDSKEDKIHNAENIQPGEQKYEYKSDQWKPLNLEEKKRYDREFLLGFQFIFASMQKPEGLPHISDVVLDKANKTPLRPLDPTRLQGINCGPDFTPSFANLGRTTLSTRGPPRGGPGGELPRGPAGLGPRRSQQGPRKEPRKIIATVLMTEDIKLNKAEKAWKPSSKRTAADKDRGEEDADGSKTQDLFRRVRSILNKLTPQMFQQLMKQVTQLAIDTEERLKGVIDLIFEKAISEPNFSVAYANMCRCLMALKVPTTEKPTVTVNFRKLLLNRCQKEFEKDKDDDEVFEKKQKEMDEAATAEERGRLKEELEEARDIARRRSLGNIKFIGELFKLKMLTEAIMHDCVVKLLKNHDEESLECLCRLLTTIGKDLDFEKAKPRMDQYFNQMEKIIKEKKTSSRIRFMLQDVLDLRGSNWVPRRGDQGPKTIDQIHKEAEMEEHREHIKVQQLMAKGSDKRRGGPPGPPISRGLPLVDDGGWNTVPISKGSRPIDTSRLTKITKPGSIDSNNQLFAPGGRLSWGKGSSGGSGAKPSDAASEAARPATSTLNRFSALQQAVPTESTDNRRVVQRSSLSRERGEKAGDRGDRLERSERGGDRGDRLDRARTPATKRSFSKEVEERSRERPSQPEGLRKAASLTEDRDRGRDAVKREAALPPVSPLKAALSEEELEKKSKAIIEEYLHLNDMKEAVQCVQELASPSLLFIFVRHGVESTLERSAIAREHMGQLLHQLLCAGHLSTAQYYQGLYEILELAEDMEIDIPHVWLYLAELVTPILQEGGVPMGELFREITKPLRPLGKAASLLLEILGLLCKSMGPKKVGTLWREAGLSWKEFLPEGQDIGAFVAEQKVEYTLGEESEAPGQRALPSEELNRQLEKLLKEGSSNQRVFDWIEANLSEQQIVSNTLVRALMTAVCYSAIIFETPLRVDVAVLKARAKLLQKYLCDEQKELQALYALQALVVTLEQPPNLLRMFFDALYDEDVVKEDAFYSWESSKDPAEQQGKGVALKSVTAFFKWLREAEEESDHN
EP2 mod = modulates human prostaglandin E2 receptor EP2 signaling. P43116. EP2-expressing cells, cAMP HTRF FRET, PGE2 co-stimulation. induction, % at 25 µM. 260,000 tested, 0.83% active. AID 940;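 active = compounds whose cAMP rise, as percent of the full-agonist control response, exceeds 60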;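 note: rat C6 glioma line stably carrying human EP2 under a CMV promoter; the protocol text gives 20 µM as final concentration; 100% = response of wells given 1 µM PGE2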
PERK inhibitor = blocks human PERK kinase | CHO PERK-DD fusion, SEAP luminescence translation reporter | inhibition, % at 5.6 µM | 220,000 tested, 0.17% active;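 active = inhibition above the mean inhibition of all tested compounds plus 3 SD, set separately per screening campaign, cut at about 2.9% in these data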;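 note: PERK kinase domain activated by AP20187 dimerizer at 100 nM; 0% = DMSO with dimerizer and 100% = rapamycin at 8.4 µM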
An asterisk follows results filed as active; nt = no result shown; ! = not active in a repeat.

SMILES | EP2 antag | eIF4E-4G inh | EP2 mod | PERK inhibitor
CCCCn1c(=N)n(CC(=O)c2ccc(OC)cc2)c2ccccc21 | 2 | 83* | -56 | -1
COC(=O)c1c(NC(=O)c2ccccc2OC)sc(C(=O)Nc2cccc(OC)c2)c1C | 6 | nt | 30 | nt
Cc1cc(CN2CCC(O)(c3ccccc3)C2)ccc1N1CCCC1 (centres undefined) | 8 | nt | -60 | nt
Cc1onc(-c2ccncc2)c1C(=O)N(C)Cc1cccc2ncccc12 | 9 | nt | 9 | nt
CC(C)C(=O)Nc1ccnc(-c2cccnc2)n1 | 8 | 4 | 14 | 1
CC[N+](C)(C)CC/C=C1/c2ccccc2Sc2ccc(Cl)cc21 | 9 | 86* | -7 | 1
O=c1oc2ccccc2c(O)c1/C=C1\C=Nc2ccccc21 | 52* | -5 | -55 | 1
CCc1c(C)sc2nc(C)nc(SCC(=O)Nc3cccc(F)c3)c12 | 11 | nt | 52 | nt
CCCCC[C@H](O)/C=C/[C@H]1C=CC(=O)[C@@H]1C/C=C\CCCC(=O)O | 9 | 9 | 103* | 1
Cc1nc2ccc3nc(NC(=O)c4ccc5c(c4)OCCO5)sc3c2s1 | 52* | nt | 4 | 0
NC(=O)[C@H]1CC2(CC(c3cccc(NC(=O)CC(c4ccccc4)c4ccccc4)c3)=NO2)CN1C(=O)C(c1ccccc1)c1ccccc1 (some centres undefined) | 7 | -7 | 1 | nt
O=C(Nc1nnc(SCc2ccc(F)cc2)s1)c1ccc2ncsc2c1 | 8 | 54* | -16 | 1
CC(C)(C)n1nnnc1C(c1cccnc1)N(CCc1ccccc1)Cc1cccs1 (centres undefined) | 8 | nt | 63* | nt
Cc1cccc(NC(=O)CN2C(=O)S/C(=C\c3ccc(O)c([N+](=O)[O-])c3)C2=O)c1 | 8 | -4 | 20 | 0
CS(=O)(=O)c1cnc2ncnn2c1C1CCCN(C(=O)CC2CCCC2)C1 (centres undefined) | nt | nt | 1 | nt
Cc1ccc(C2(C(=O)N[C@H](Cn3nc(C4CC4)ccc3=O)C(C)C)CCCC2)cc1 | nt | nt | 6 | nt
C[N+](C)(C)c1nc(N)nc2c1ncn2[C@H]1O[C@@H](CO)[C@H](O)[C@H]1O | 45* | nt | -3 | nt
COc1cc2c(cc1CN(CCCn1ccnc1)Cc1ccccc1C)OCO2 | 4 | nt | -4 | nt
COc1ccc(-n2c(C)c(C(=O)O)c3cc(OC)c4ccccc4c32)cc1 | 7 | -6 | 70* | 2
C/C(N[O-])=C(\C)[N+]([O-])=[Co].CC(=N\[O-])/C(C)=N/[O-].C[CH-][C@@H](C)O.c1ccncc1 | 42* | nt | 21 | nt
O=C1C2C3C=CC(C3)C2C(=O)N1CCCCN1C(=O)C2C3C=CC(C3)C2C1=O (centres undefined) | 5 | 46* | -7 | 0
O=[N+]([O-])c1ccc2c(N=Nc3ccc4ccccc4c3O)c(O)cc(S(=O)(=O)O)c2c1 | 51* | nt | -39 | nt
CC(C)CNc1nc2c(c(=O)n(C)c(=O)n2C)n1Cc1cccc(Br)c1 | 5 | 8 | 62* | -1
COc1cccc(CN2CCN(C(=O)c3ccn[nH]3)[C@@H](C)C2)c1 | nt | nt | -13 | nt
Cc1ccc(/C=C2\SC(=S)N(CCC(=O)NNS(=O)(=O)c3ccccc3)C2=O)cc1 | 9 | 1 | 65* | 0
SMILES | EP2 antag | eIF4E-4G inh | EP2 mod | PERK inhibitor
CC1(C)CN=C(N(C(=O)Nc2ccccc2)c2ccccc2F)S1 | 5 | -8 | 43 | 1
Clc1ccc(CSc2ncnc3c2ncn3[C@@H]2CCCCO2)cc1 | 45* | nt | -3 | nt
O=C(NCc1c(Cl)cccc1Oc1ccccc1)c1ccccc1 | 10 | 4 | 63* | -1
COCCOc1ccc(CN2CCC(O)(c3ccc(C)cc3)CC2)cc1OC | 5 | nt | 18 | nt
COc1ccc(S(=O)(=O)N(CC(=O)NCc2ccccn2)C2CCCCC2)cc1OC | 11 | nt | -15 | nt
CCNC(=S)N(Cc1cc2c(C)cc(C)cc2[nH]c1=O)CC1CCCO1 (centres undefined) | 7 | nt | -44 | nt
CCC(c1nnnn1C(C)(C)C)N(CCc1ccccc1)Cc1cc2cc(C)c(C)cc2[nH]c1=O (centres undefined) | 7 | nt | 15 | nt
Cc1ccc(C)c2[nH]c(=O)c(C(c3nnnn3Cc3ccccc3)N3CCCCCC3)cc12 (centres undefined) | 15 | nt | 75* | nt
CC(=O)C1=C(O)C(=O)N(CC#N)C1c1ccc(Cl)cc1 (centres undefined) | 10 | nt | 19 | nt
COc1ccccc1-c1ccc(NC2CCCC2)nn1 | 19 | 8 | -39 | 0
O=C(O)CCSCC(=O)Nc1c(C(=O)C2CC2)oc2ccccc12 | 20 | nt | 15 | 1
O=C(O)C1=C/C(=C(/c2ccccc2)c2cc(C(=O)O)c(O)c3ccccc23)c2ccccc2C1=O | 40*! | nt | 3 | nt
O=C(Nc1ccc(NC(=O)C2CC2)nc1)c1ccccn1 | 41* | -4 | -1 | 0
CCOc1ccc(OCC)c(-c2c(=O)n(OCc3ccccc3Br)c3ccccc3[n+]2[O-])c1 | 5 | 5 | 64* | -1
COc1ccc(CCNc2nc(N3CCCCC3)nc(N3CCCCC3)n2)cc1OC | 16 | 5 | 61* | -1
COc1ccccc1NC(=O)C1=C(C)NC2=C(C(=O)CC(C)(C)C2)C1c1cccs1 (centres undefined) | 15 | nt | 63* | nt
CC1CCN(CC(=O)Nc2ccccc2-c2ccccc2)CC1 | 5 | -4 | 65*! | 0
COc1ccc2[nH]c(CN3CCC(O)(c4ccccc4F)CC3)c(C)c2c1 | 6 | nt | -74 | nt
CCCCNc1nc(N)nc(-c2cc(Cl)ccc2O)n1 | 9 | -2 | 64* | 1
NC(=O)CSc1nnc(CNc2ccc(F)cc2)n1CC1CCCO1 (centres undefined) | 15 | 3 | 0 | 3.0*
CCN1CCN(Cc2nc3c(c(=O)[nH]c(=O)n3C)n2Cc2ccccc2Cl)CC1 | 10 | nt | nt | -2
Nc1nncn1C(=O)c1ccccc1F | 10 | nt | 5 | nt
Cc1ccccc1OCC(O)CN1CCN(C)CC1 (centres undefined) | 6 | -5 | 16 | 2
COc1ccc(OC)c(S(=O)(=O)N2CCC(C(N)=O)CC2)c1 | 7 | nt | -5 | nt
Cc1ccc(C(=O)Nc2sc(C)c(C)c2C(=O)c2ccccc2)cc1 | 7 | 4 | 29 | 0
SMILES | EP2 antag | eIF4E-4G inh | EP2 mod | PERK inhibitor
CC1=CC2=NC(=O)CC(C)(C(=O)N(CC(=O)NC(C)(C)C)C3CCCC3)N2C=C1 (centres undefined) | 0 | -8 | 23 | 1
COCCNC(=O)CSc1cc(-c2ccccc2)c2ccc(OC)cc2n1 | 11 | 5 | 63* | 1
COC(=O)[C@H]1[C@H]2C[C@@H]3c4[nH]c5cc(OC)ccc5c4CCN3C[C@H]2C[C@@H](OC(=O)c2ccc(N)cc2)[C@@H]1OC | 4 | 1 | -13 | 0
COc1ccc(OC)c(S(=O)(=O)N2CCC(C(=O)Nc3c(F)cccc3F)CC2)c1 | 7 | nt | -26 | nt
CCN(CC)c1ccc(NC(=O)CCCOc2cccc(C)c2)cc1 | 7 | 34* | -62 | 1
c1csc(-c2nc3ccccn3c2NC2CCCCC2)c1 | 5 | 2 | 61* | 0
Cc1ncccc1-c1cc2cccnc2n1CCCNC(=O)C1CCCCC1 | 11 | nt | -30 | nt
